Data as given in ChEMBL document CHEMBL3988442, “University of Dundee, Small-Polar-MMV Screening Library” (2021).
For some of these results: Measured potencies and affinities stand elsewhere.

Experiments:
[1] = molecular target: T1, Methionyl-tRNA synthetase, putative (Leishmania donovani (strain BPK282A1)) (UniProt E9BF75); assay: Leishmania donovani Methionine tRNA synthetase (LdMetRS):v7. Dose response assay; type: functional; parameters: conc 80 nM, time 150 minutes
T1 sequence (whole entry): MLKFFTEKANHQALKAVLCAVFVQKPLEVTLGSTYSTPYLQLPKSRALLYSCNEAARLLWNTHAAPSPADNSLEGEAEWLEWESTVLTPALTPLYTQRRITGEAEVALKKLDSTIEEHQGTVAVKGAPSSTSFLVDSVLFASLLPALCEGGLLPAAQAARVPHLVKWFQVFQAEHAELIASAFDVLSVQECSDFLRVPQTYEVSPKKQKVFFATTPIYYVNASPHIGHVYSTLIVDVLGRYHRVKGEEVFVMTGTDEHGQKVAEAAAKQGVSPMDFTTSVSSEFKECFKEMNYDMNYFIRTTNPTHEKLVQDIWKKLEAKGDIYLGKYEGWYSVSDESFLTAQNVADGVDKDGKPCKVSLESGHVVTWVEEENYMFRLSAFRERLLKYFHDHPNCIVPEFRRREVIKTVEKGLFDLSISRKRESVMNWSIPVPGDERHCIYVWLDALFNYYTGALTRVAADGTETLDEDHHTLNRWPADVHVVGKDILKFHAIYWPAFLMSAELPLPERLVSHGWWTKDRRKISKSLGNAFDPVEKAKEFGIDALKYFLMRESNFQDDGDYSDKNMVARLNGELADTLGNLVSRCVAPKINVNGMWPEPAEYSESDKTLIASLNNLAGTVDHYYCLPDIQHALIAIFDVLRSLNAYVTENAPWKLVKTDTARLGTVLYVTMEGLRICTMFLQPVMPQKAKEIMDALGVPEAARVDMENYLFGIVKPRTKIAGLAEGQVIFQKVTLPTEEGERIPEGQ

[2] = molecular target: Protein translocase subunit SecA (Escherichia coli (strain K12)) (UniProt P10408); assay: Assay to Identify E. coli SecA ATPase Inhibitors; type: functional; parameters: scale not given: direction of the effect not stated beside the values; conditions: 30 µM
[3] = molecular target: T2, Ubiquitin-activating enzyme e1, putative (Leishmania donovani (strain BPK282A1)) (UniProt E9BSI1); assay: Leishmania donovani Ubiquitin Activating Enzyme (LdE1); type: functional; parameters: scale not given: direction of the effect not stated beside the values; conditions: 30 µM
T2 sequence (whole entry): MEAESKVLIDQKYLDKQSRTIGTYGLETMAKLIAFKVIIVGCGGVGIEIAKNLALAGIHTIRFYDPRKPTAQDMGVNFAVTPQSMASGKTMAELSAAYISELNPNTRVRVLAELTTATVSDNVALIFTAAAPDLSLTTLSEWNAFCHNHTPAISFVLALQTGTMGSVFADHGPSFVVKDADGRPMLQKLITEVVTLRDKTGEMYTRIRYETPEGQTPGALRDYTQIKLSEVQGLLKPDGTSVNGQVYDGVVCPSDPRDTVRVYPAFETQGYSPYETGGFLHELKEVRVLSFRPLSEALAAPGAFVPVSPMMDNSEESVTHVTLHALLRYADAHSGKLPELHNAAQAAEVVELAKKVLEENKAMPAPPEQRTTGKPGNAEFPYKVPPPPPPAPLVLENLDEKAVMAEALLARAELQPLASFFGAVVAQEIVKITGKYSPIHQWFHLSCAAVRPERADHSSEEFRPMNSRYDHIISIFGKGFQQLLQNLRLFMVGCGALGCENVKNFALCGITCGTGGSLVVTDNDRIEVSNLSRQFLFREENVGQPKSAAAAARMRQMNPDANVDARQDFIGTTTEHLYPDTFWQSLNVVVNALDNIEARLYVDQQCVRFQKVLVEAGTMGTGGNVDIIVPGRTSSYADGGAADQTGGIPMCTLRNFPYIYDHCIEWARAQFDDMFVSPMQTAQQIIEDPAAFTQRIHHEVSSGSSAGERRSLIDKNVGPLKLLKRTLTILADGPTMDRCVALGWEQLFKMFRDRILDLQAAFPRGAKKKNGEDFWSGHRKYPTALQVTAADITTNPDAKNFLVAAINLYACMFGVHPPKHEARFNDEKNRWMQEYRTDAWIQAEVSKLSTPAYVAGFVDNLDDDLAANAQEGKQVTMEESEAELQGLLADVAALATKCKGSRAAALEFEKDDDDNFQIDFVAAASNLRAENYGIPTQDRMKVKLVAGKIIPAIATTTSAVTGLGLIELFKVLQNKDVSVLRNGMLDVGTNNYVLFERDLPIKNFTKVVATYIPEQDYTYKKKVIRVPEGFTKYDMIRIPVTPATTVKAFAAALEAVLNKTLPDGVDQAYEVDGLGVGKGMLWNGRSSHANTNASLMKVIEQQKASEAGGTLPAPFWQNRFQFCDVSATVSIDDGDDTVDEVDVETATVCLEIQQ

[4] = molecular target: Sialic acid-binding Ig-like lectin 9 (Homo sapiens) (UniProt Q9Y336); assay: Hs-Siglec9 ALPHAscreen SOP 20170721; parameters: scale not given: direction of the effect not stated beside the values; conditions: 10 µM
[5] = system: Trypanosoma cruzi; assay: Trypanosoma cruzi phosphomannomutase and mannose-1-phosphate guanylyltransferase assay; type: functional; parameters: scale not given: direction of the effect not stated beside the values; conditions: 10 µM
[6] = molecular target: T3, Arginase-2, mitochondrial (Homo sapiens) (UniProt P78540); assay: in vitro enzyme assay to detect the production of urea directly proportional to the activity of Arginase II; type: functional; parameters: scale not given: in the data most compounds retested in dose-response had high values
T3 sequence (whole entry): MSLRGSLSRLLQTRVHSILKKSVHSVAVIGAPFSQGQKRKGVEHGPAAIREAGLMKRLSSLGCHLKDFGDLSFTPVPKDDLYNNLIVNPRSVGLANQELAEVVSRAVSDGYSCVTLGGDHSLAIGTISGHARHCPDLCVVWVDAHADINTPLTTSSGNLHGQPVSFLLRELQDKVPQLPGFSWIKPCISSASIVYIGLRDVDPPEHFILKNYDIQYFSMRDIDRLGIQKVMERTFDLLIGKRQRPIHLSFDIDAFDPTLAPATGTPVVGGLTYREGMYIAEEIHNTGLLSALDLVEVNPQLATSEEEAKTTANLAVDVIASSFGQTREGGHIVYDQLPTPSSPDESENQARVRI

[7] = molecular target: T4, Proteasome subunit beta (Trypanosoma cruzi) (UniProt O96673); assay: Trypanosoma cruzi proteasome chymotrypsin-like activity (TcProtChymo) assay.; type: functional; parameters: scale not given: in the data most compounds retested in dose-response had high values; conditions: 9.37 µM
T4 sequence (whole entry): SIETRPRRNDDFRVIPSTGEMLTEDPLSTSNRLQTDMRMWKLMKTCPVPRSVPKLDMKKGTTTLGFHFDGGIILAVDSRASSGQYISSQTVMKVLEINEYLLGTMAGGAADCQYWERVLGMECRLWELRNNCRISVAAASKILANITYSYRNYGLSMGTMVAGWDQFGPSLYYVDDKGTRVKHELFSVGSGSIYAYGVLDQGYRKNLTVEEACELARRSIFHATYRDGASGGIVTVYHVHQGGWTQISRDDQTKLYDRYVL

[8] = organism: Homo sapiens; assay: To identify inhibition of the IFN signalling (Jak-Stat) pathway via expression of an eGFP reporter gene under the control of an IFN-stimulated response element (ISRE) containing MxA promoter.; type: functional; parameters: scale not given: direction of the effect not stated beside the values; conditions: 30 µM
[9] = molecular target: T5, Tyrosyl-tRNA synthetase, putative (Trypanosoma cruzi (strain CL Brener)) (UniProt Q4DSP6); assay: Trypanosoma cruzi tyrosyl tRNA synthetase (TcYRS) _High Tyrosine SOP; type: functional; parameters: scale not given: in the data most compounds retested in dose-response had high values; conditions: 30 µM
T5 sequence (whole entry): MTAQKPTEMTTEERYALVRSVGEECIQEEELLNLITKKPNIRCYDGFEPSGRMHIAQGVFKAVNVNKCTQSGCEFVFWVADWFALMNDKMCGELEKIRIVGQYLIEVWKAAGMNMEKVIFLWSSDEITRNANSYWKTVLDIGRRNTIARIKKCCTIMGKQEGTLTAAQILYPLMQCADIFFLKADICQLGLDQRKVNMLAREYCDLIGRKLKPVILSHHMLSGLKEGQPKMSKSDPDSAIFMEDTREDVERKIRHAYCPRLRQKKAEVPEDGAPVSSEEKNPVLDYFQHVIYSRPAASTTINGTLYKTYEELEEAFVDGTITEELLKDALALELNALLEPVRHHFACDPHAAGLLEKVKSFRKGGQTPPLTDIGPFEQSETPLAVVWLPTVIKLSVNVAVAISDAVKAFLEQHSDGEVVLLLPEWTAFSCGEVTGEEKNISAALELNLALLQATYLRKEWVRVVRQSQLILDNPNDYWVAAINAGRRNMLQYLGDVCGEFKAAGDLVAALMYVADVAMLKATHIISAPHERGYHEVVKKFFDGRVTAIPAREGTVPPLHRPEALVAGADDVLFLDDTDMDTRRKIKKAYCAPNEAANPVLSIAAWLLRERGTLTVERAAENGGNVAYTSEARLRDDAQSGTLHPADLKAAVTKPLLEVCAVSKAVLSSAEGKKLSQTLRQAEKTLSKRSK

[10] = molecular target: T5, Tyrosyl-tRNA synthetase, putative (Trypanosoma cruzi (strain CL Brener)); assay: Trypanosoma cruzi tyrosyl tRNA synthetase (TcYRS) SOP; type: functional; parameters: scale not given: direction of the effect not stated beside the values; conditions: 30 µM
[11] = molecular target: Chromo domain-containing protein 1 (Saccharomyces cerevisiae (strain ATCC 204508 / S288c) (Baker's yeast)) (UniProt P32657); assay: ScCHD-1 Enzyme Inhibition Assay; type: functional; parameters: scale not given: in the data most compounds retested in dose-response had high values; conditions: 30 µM
[12] = molecular target: AMP-activated protein kinase, AMPK (Homo sapiens) (UniProt P54646+O43741+P54619+Q9UGJ0+Q9Y478+Q13131+Q9UGI9); assay: AMP-dependent Kinase enzyme assay. An in vitro enzyme assay that detects ADP turnover that is directly proportional to AMPK activity. This uses naive AMPK that is activated during the assay with MK-8722; type: functional; parameters: scale not given: direction of the effect not stated beside the values; conditions: 30 µM

Protein translocase subunit SecA (Escherichia coli (strain K12)), sequence (P10408 whole entry): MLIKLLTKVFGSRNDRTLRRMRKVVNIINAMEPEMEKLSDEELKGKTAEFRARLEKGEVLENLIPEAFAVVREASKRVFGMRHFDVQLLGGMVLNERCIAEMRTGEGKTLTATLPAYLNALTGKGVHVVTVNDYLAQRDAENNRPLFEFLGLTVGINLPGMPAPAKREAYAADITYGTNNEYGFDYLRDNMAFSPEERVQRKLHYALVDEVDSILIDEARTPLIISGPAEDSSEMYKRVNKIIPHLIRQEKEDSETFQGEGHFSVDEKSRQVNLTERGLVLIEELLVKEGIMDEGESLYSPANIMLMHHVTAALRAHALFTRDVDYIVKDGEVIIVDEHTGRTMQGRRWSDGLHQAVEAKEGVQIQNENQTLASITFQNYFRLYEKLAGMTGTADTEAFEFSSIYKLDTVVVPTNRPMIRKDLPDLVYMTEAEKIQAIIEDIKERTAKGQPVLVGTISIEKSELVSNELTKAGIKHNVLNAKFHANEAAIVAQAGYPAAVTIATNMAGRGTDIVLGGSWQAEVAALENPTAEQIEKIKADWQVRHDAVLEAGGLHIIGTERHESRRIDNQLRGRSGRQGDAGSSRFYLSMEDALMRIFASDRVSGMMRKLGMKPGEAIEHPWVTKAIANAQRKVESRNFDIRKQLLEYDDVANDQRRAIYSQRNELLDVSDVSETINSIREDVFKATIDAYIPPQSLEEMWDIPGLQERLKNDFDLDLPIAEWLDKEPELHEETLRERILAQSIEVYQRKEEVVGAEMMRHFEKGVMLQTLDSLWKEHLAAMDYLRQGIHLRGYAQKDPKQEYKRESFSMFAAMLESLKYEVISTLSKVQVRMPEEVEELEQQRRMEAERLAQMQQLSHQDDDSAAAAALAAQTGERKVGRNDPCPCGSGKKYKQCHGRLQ
Chromo domain-containing protein 1 (Saccharomyces cerevisiae (strain ATCC 204508 / S288c) (Baker's yeast)), sequence (P32657 whole entry, the tested form may be a part): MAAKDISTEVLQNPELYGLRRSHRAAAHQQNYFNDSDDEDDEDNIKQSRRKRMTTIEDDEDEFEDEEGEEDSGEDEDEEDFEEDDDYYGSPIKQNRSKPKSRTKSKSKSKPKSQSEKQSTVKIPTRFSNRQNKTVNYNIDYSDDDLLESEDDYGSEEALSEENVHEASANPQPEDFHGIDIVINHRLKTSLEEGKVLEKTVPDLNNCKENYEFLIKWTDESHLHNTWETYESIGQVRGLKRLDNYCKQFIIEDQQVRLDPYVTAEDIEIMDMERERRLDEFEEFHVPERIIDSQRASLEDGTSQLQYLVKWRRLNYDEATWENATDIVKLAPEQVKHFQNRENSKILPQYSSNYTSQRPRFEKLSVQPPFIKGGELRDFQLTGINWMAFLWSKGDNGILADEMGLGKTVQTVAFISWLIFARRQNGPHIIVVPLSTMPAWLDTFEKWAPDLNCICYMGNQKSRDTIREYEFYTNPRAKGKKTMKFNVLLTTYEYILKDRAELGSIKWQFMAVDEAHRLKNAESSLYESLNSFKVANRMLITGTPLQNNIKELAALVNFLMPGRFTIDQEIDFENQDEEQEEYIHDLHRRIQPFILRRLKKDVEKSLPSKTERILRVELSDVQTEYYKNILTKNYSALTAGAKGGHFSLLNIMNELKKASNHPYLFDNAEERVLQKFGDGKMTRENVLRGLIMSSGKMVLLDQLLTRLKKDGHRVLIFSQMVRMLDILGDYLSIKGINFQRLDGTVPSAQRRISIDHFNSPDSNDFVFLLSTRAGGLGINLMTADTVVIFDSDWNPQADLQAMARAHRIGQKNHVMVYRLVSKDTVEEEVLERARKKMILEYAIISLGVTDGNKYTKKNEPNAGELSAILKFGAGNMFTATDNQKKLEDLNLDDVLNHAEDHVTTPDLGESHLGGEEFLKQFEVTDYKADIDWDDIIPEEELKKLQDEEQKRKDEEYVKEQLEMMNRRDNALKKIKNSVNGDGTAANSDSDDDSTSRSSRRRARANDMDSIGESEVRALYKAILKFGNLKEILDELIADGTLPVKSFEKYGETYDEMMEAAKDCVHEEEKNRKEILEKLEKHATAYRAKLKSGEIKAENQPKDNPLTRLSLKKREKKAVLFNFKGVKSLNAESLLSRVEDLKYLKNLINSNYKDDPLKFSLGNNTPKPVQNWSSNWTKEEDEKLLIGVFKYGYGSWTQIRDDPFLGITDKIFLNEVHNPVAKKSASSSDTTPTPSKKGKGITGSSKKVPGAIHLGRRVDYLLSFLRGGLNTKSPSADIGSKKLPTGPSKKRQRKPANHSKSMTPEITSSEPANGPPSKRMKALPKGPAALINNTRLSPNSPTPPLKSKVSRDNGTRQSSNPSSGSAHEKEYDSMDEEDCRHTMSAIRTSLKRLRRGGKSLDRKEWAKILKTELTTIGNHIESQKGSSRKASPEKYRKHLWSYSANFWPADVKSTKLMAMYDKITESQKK
Sialic acid-binding Ig-like lectin 9 (Homo sapiens), sequence (Q9Y336 whole entry): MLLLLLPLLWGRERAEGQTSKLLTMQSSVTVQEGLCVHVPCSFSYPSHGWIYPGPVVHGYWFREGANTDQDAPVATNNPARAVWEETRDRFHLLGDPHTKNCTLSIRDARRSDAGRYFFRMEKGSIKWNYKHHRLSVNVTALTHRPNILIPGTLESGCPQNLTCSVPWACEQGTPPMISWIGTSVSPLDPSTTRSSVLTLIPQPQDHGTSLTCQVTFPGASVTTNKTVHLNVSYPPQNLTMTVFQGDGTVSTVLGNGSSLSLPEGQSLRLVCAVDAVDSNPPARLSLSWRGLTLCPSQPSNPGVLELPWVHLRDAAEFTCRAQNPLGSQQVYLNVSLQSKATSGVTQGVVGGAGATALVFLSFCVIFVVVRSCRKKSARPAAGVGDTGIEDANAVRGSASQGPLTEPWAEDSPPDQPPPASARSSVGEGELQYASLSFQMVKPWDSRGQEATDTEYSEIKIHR

SMILES: CCC(CO)NC(=O)c1ccc2ccc(N(C)CC3CC3)n2c1 (stereo not given)
- PXC50 ([1]; MAX_EFFECT 27.99295775): < 4
- PXC50 ([1]; MAX_EFFECT 39.42992874): < 4
- Percent Effect [2]: 3.49%
- Percent Effect [3]: 3.9%
- Percent Effect [4]: 0.399%
- Percent Effect [5]: 3.56%
- Percent Effect ([6]; 33.3 µM): 0.457%
- Percent Effect [7]: 15.2%
- Percent Effect [8]: 8.81%
- Percent Effect [9]: 12.6%
- Percent Effect [10]: 15%
- Percent Effect [11]: -3.69%

SMILES: Cc1nc(NCc2nnc(C)n2C)c2c(CC(C)C)csc2n1
- PXC50 ([1]; MAX_EFFECT 10.70496084): < 4
- PXC50 ([1]; MAX_EFFECT 13.5770235): < 4
- Percent Effect [12]: 1.71%

SMILES: COc1ccc(C2SC(C)=Nc3c2c(=O)[nH]n3C2CCCCC2)cc1O (stereo not given)
- Percent Effect [2]: 1.71%
- Percent Effect [3]: 17.3%
- Percent Effect [12]: 0.637%
- Percent Effect [4]: -1.4%
- Percent Effect [5]: 0.786%
- Percent Effect ([6]; 30 µM): -3.78%
- Percent Effect ([6]; 33.3 µM): -25.2%
- Percent Effect [7]: 15.3%
- Percent Effect [8]: 39.9%
- Percent Effect [9]: 43.4%
- Percent Effect [10]: 48.7%
- Percent Effect [11]: -12.8%

SMILES: Cc1ccccc1C1(CNc2nnc(C)c(C)c2C#N)CCOCC1
- PXC50 ([1]; MAX_EFFECT 12.82660333): < 4
- PXC50 ([1]; MAX_EFFECT 19.54225352): < 4
- Percent Effect [2]: -3.65%
- Percent Effect [3]: 0%
- Percent Effect [12]: -11.2%
- Percent Effect [4]: 2.86%
- Percent Effect [5]: -0.193%
- Percent Effect ([6]; 33.3 µM): -0.952%
- Percent Effect [7]: 9.31%
- Percent Effect [8]: 19.4%
- Percent Effect [9]: 2.65%
- Percent Effect [10]: 0%
- Percent Effect [11]: -3.83%

SMILES: Cc1ccc([C@@H]2CN(S(=O)(=O)c3cccs3)C[C@H]2N(C)C)cc1
- Percent Effect [2]: -5.74%
- Percent Effect [3]: 2.7%
- Percent Effect [12]: -3.82%
- Percent Effect [4]: 22.9%
- Percent Effect [5]: 2.25%
- Percent Effect ([6]; 30 µM): -0.54%
- Percent Effect ([6]; 33.3 µM): -0.744%
- Percent Effect [7]: 0.944%
- Percent Effect [8]: 22.4%
- Percent Effect [9]: 3.23%
- Percent Effect [10]: 13.6%
- Percent Effect [11]: -3.75%

SMILES: Cc1c(C(=O)O)sc2nc(Cc3ccccc3)nc(N)c12
- PXC50 ([1]; MAX_EFFECT 1.767676768): < 4
- PXC50 ([1]; MAX_EFFECT 2.040816327): < 4
- Percent Effect [12]: 4.73%
